Data as given in PubChem BioAssay AID1159580 (chemical genetic matrix, 2015).
Out of some 5,500 compounds screened, about 2,000 (36%) were called active. Roughly 18% stayed inconclusive and do not appear here. No stated cut-off is given here; in the data, active means normalized growth mostly below about 0.91 (no sharp cut-off); inconclusive means no clear call, values can overlap the other calls; inactive means mostly above about 0.92. Some of the results follow.

Assay: chemical genetic growth profiling, strain panel (AID 1159580);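 further: tested at 20 µM; growth read once vehicle control cultures reached saturation at 30 °C; 1 = growth at the plate median or of vehicle wells; lower values mean less growth of the strain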
Conditions: S. cerevisiae deletion strains, growth OD

Measured: normalized growth

O=C1CC2(CCCC2)C(=O)N1CCNc1nccc(C(F)(F)F)n1
inactive: locus YAL013W, strain DEP1, active compounds read low 1.01 | locus YBR229C, strain ROT2, active compounds read low 0.991 | locus YCL061C, strain MRC1, active compounds read low 0.977 | locus YDL101C, strain DUN1, active compounds read low 0.985 | locus YDR150W, strain NUM1, active compounds read low 1.05 | locus YEL061C, strain CIN8, active compounds read low 1.01 | locus YGR078C, strain PAC10, active compounds read low 0.982 | locus YHR030C, strain SLT2, active compounds read low 0.994 | locus YHR087W, strain rtc3, active compounds read low 1.03 | locus YJL187C, strain SWE1, active compounds read low 0.995 | locus YJR043C, strain POL32, active compounds read low 0.999 | locus YJR075W, strain HOC1, active compounds read low 0.97 | locus YKL190W, strain CNB1, active compounds read low 0.984 | locus YLR039C, strain RIC1, active compounds read low 0.935 | locus YLR058C, strain SHM2 (second series), active compounds read low 0.975 | locus YLR085C, strain ARP6, active compounds read low 0.999 | locus YLR262C, strain YPT6, active compounds read low 0.972 | locus YML094W, strain GIM5, active compounds read low 1 | locus YMR219W, strain ESC1, active compounds read low 0.997 | locus YMR263W, strain SAP30, active compounds read low 1.01 | locus YNL128W, strain TEP1, active compounds read low 0.989 | locus YNL153C, strain GIM3, active compounds read low 1.01 | locus YNL298W, strain CLA4 (second series), active compounds read low 0.964 | locus YNL322C, strain KRE1, active compounds read low 0.993 | locus YNR030W, strain Alg12, active compounds read low 0.986 | locus YPL055C, strain LGE1, active compounds read low 1.03 | locus YPL241C, strain CIN2, active compounds read low 1 | locus YPR135W, strain CTF4, active compounds read low 0.941
